Among the data in PubChem BioAssay (NCI) are growth inhibition values, retold here.

Structures are written as SMILES. Compounds without any hit were thinned out: in the full panel of roughly 79,000, 15% have a hit. Values without a mark were called inactive. Activity calls are given as the source filed them. No stated cut-off is given here; in the data, active means growth inhibition above about 70%; inactive means the rest.

The first assay is described as follows: NCI Yeast Anticancer Drug Screen. Data for the mgt1 strain (AID 153). The note with it: S. cerevisiae mgt1 mutant growth inhibition; at 100.0 µM; hits give high values. In short, it runs like this: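 Genetically defined yeast (mgt1) treated with compound; inhibition of growth expressed against vehicle-treated controls.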
On to `CN(C)CC(CN(C)C)C(=O)/C=C/c1ccc(Cl)cc1Cl`, for which the growth inhibition was 98% (active).
As for `c1ccc2c(c1)ccn2CCc1c[nH]c2ccccc12`, the growth inhibition is 96% (active).
On the same count and under the same terms, under `Cc1ccccc1NC(=O)c1c(C)oc2c1C(=O)c1ccccc1C2=O` stands 93% (active).
Regarding `CC(C)OC(=O)NNc1c(Cl)cc(Cl)cc1Cl`, the growth inhibition is 5%.
Still for that read-out and setting: to `COc1ccc2nc3cccc([N+](=O)[O-])c3c(NCCNCCO)c2c1` belongs 75% (active); to `COc1ccc2c(c1)CCCC(Br)C2=O` (configuration not stated), 98% (active).
Regarding `CCC(OC(C)=O)C1CC(C(C)C)CCC1C` (configuration not stated), the growth inhibition was 82% (active).
On to `O=S(=O)(c1cccc(C(F)(F)F)c1)N1c2ccccc2-n2cccc2C1c1cccnc1` (configuration not stated), for which the growth inhibition was 92% (active).
On the same count and under the same terms, to `c1ccc(-c2cc(C3CO3)c3ccccc3n2)cc1` (configuration not stated) belongs 99% (active); to `COc1ccc(/C=C2\SC(=S)N(/C=C3\C(=O)N(c4ccccc4)N=C3C)C2=O)cc1OC`, 89% (active).
On to `CC1=CC(=C(c2ccc(N)c(C)c2)c2ccc(N)c(C)c2)C=CC1=N`, for which the growth inhibition was 97% (active).
Turning to `CC1C(c2ccccc2)SC(=N)N1C` (configuration not stated), the growth inhibition was -1%.
Regarding `CC(/C=C/c1ccc([N+](=O)[O-])o1)=N/N1CC(CN2CCOCC2)OC1=O` (configuration not stated), the growth inhibition was 85% (active).
As to `C=CC(C)(C)N1C(=O)C(C(C)=O)=C(O)C1Cc1c[nH]c2ccccc12` (configuration not stated), the growth inhibition was 95% (active).
Same read-out and setting: to `O=C1c2cccc3cccc(c23)C(=O)N1CCNCCN1C(=O)c2cccc3cccc(c23)C1=O` belongs 2%; to `Cc1ccc([N+](=O)[O-])c2c(NCCC[N+](C)(C)[O-])c3ccccc3nc12`, 1%; to `COC(=O)C(Cc1c[nH]c2ccccc12)N1CN(C)c2ccccc2C1=O` (configuration not stated), 99% (active).
In the case of `O=C(/N=N/C(=O)Oc1ccccc1)Oc1ccccc1`, the growth inhibition is 57%.
With `COc1cc([C@@H]2c3cc4c(cc3[C@@H](NC(=O)NO)[C@H]3COC(=O)[C@H]23)OCO4)cc(OC)c1O`, the growth inhibition is 4%.
Regarding `CC1(C)CC(=O)C(/C=N/c2nc(-c3ccc(Br)cc3)cs2)=C(O)C1`, the growth inhibition was 98% (active).
`CCOC(=O)/C(=C/c1cccc(Cl)c1)N(CC)CC`: the growth inhibition is 93% (active).
`CC(C)OC(=O)NNc1cccc(Cl)c1`: the growth inhibition was 99% (active).
Take `CCC(=O)C1=C(O)c2cc(OC)ccc2CC1C(=O)OC` (configuration not stated): the growth inhibition was 19%.
With `O=S(=O)(NC1CCCC(c2ccccc2)C1)c1ccccc1` (configuration not stated), the growth inhibition is 95% (active).
For `COc1ccc2nc3cccc([N+](=O)[O-])c3c(NCCCCCC(=O)O)c2c1`, the growth inhibition is 99% (active).
Turning to `CCO/C=C1\SC(=S)N(c2ccc(OCC)cc2)C1=O`, the growth inhibition is 45%.
As for `COc1cc(OC)c(CSCC(NC(=O)OCC2c3ccccc3-c3ccccc32)C(=O)O)c(OC)c1` (configuration not stated), the growth inhibition was 98% (active).
With `COC(=O)c1ccccc1N=NNc1cccc(SC)c1`, the growth inhibition was 88% (active).
Consider `CC1=NN(C(=O)c2ccccc2O)C(=O)/C1=C/c1ccco1`, for which the growth inhibition was 96% (active).
On to `COc1ccccc1NC(=O)c1ccc(Cl)cc1`, for which the growth inhibition is -10%.
Take `CC(C)=CCC/C(C)=C/CN1C(=O)C=CC1=O`: the growth inhibition was 100% (active).
For `O=C1CSC(c2ccccc2)N1c1ccc(-c2ccc(-n3c(-c4ccccc4)nc4ccccc4c3=O)cc2)cc1` (configuration not stated), the growth inhibition was 64%.
For `N#CC1OB(O)c2ccccc21` (configuration not stated), the growth inhibition is -3%.
As to `O=C(NCCNCCNC(=O)c1cc(-c2ccccc2)nc2ccccc12)c1cc(-c2ccccc2)nc2ccccc12`, the growth inhibition is 1%.
For the molecule `Brc1ccc(B2Nc3ccccc3N2)cc1`, the growth inhibition was 5%.
For `CCOP(=O)(OCC)/C(C#N)=C/c1cccc(Oc2ccccc2)c1`, the growth inhibition was 96% (active).

The nature of a further assay: NCI Yeast Anticancer Drug Screen. Data for the rad50 strain (AID 155).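 Further: 0% = growth of vehicle-only cultures of the same strain.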 The note with it: S. cerevisiae rad50 strain growth inhibition; at 1.2 µM; hits give high values. In a few lines: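 A DNA repair-deficient yeast mutant serves as the test organism; compound-induced growth inhibition is calculated against vehicle-treated cells.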
As for `CN(C)CC(CN(C)C)C(=O)/C=C/c1ccc(Cl)cc1Cl`, the growth inhibition was -1%.
For the molecule `c1ccc2c(c1)ccn2CCc1c[nH]c2ccccc12`, the growth inhibition was -20%.
Regarding `Cc1ccccc1NC(=O)c1c(C)oc2c1C(=O)c1ccccc1C2=O`, the growth inhibition is -13%.
Same read-out and setting: under `CC(C)OC(=O)NNc1c(Cl)cc(Cl)cc1Cl` stands -2%; under `COc1ccc2nc3cccc([N+](=O)[O-])c3c(NCCNCCO)c2c1`, 41%.
In the case of `COc1ccc2c(c1)CCCC(Br)C2=O` (configuration not stated), the growth inhibition is 30%.
On the same count and under the same terms, to `CCC(OC(C)=O)C1CC(C(C)C)CCC1C` (configuration not stated) belongs 4%; to `O=S(=O)(c1cccc(C(F)(F)F)c1)N1c2ccccc2-n2cccc2C1c1cccnc1` (configuration not stated), -15%; to `c1ccc(-c2cc(C3CO3)c3ccccc3n2)cc1` (configuration not stated), -4%.
On the same count and under the same terms, to `COc1ccc(/C=C2\SC(=S)N(/C=C3\C(=O)N(c4ccccc4)N=C3C)C2=O)cc1OC` belongs -5%; to `CC1=CC(=C(c2ccc(N)c(C)c2)c2ccc(N)c(C)c2)C=CC1=N`, 21%.
`CC1C(c2ccccc2)SC(=N)N1C` (configuration not stated): the growth inhibition is -2%.
Same read-out and setting: to `CC(/C=C/c1ccc([N+](=O)[O-])o1)=N/N1CC(CN2CCOCC2)OC1=O` (configuration not stated) belongs -9%.
On to `C=CC(C)(C)N1C(=O)C(C(C)=O)=C(O)C1Cc1c[nH]c2ccccc12` (configuration not stated), for which the growth inhibition was -2%.
Turning to `O=C1c2cccc3cccc(c23)C(=O)N1CCNCCN1C(=O)c2cccc3cccc(c23)C1=O`, the growth inhibition is 1%.
Still for that read-out and setting: under `Cc1ccc([N+](=O)[O-])c2c(NCCC[N+](C)(C)[O-])c3ccccc3nc12` stands 4%.
On to `COC(=O)C(Cc1c[nH]c2ccccc12)N1CN(C)c2ccccc2C1=O` (configuration not stated), for which the growth inhibition is 7%.
With `O=C(/N=N/C(=O)Oc1ccccc1)Oc1ccccc1`, the growth inhibition is -81%.
Consider `COc1cc([C@@H]2c3cc4c(cc3[C@@H](NC(=O)NO)[C@H]3COC(=O)[C@H]23)OCO4)cc(OC)c1O`, for which the growth inhibition is 0%.
Turning to `CC1(C)CC(=O)C(/C=N/c2nc(-c3ccc(Br)cc3)cs2)=C(O)C1`, the growth inhibition was 3%.
As to `CCOC(=O)/C(=C/c1cccc(Cl)c1)N(CC)CC`, the growth inhibition is -1%.
`CC(C)OC(=O)NNc1cccc(Cl)c1`: the growth inhibition is 4%.
For `CCC(=O)C1=C(O)c2cc(OC)ccc2CC1C(=O)OC` (configuration not stated), the growth inhibition is -1%.
For `O=S(=O)(NC1CCCC(c2ccccc2)C1)c1ccccc1` (configuration not stated), the growth inhibition was 3%.
On to `COc1ccc2nc3cccc([N+](=O)[O-])c3c(NCCCCCC(=O)O)c2c1`, for which the growth inhibition was 84% (active).
Same read-out and setting: to `CCO/C=C1\SC(=S)N(c2ccc(OCC)cc2)C1=O` belongs -17%; to `COc1cc(OC)c(CSCC(NC(=O)OCC2c3ccccc3-c3ccccc32)C(=O)O)c(OC)c1` (configuration not stated), -6%; to `COC(=O)c1ccccc1N=NNc1cccc(SC)c1`, 12%.
On the same count and under the same terms, under `CC1=NN(C(=O)c2ccccc2O)C(=O)/C1=C/c1ccco1` stands -3%; under `COc1ccccc1NC(=O)c1ccc(Cl)cc1`, 3%; under `CC(C)=CCC/C(C)=C/CN1C(=O)C=CC1=O`, 7%.
On to `O=C1CSC(c2ccccc2)N1c1ccc(-c2ccc(-n3c(-c4ccccc4)nc4ccccc4c3=O)cc2)cc1` (configuration not stated), for which the growth inhibition was 0%.
For `N#CC1OB(O)c2ccccc21` (configuration not stated), the growth inhibition was -13%.
Take `O=C(NCCNCCNC(=O)c1cc(-c2ccccc2)nc2ccccc12)c1cc(-c2ccccc2)nc2ccccc12`: the growth inhibition is -3%.
Take `Brc1ccc(B2Nc3ccccc3N2)cc1`: the growth inhibition is 6%.
For the molecule `CCOP(=O)(OCC)/C(C#N)=C/c1cccc(Oc2ccccc2)c1`, the growth inhibition was -30%.
